Values joined by “and” are separate entries in the source; they are usually repeats but may differ in a detail not shown here. Equal entries are not always repeated. Screen size: about 5,500 compounds; about 2,000 (36%) were called active. Another 18% or so got no clear call; they are omitted. Cut-off read from the data, not from the text of the source: active = normalized growth mostly below about 0.91 (no sharp cut-off); inconclusive = no clear call, values can overlap the other calls; inactive = mostly above about 0.92. Some of the results follow.
Assay: chemical genetic growth profiling, strain panel (AID 1159580);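 note: tested at 20 µM; growth read once vehicle control cultures reached saturation at 30 °C; 1 = growth at the plate median or of vehicle wells; lower values mean less growth of the strain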
Conditions: growth OD

Measured: normalized growth

CCCCNc1cc(C(=O)O)cc(S(N)(=O)=O)c1Oc1ccccc1
inactive: S. cerevisiae deletion strains, locus YKL009W, strain mrt4, stronger effect = lower value 0.979 | S. cerevisiae deletion strains, locus YKL068W, stronger effect = lower value 0.986 | S. cerevisiae deletion strains, locus YKL085W, strain MDH1 (second series), stronger effect = lower value 0.989 | S. cerevisiae deletion strains, locus YKL085W, strain MDH1, stronger effect = lower value 0.989 | S. cerevisiae deletion strains, locus YKL160W, strain elf1, stronger effect = lower value 0.995 | S. cerevisiae deletion strains, locus YKL190W, strain CNB1, stronger effect = lower value 0.994 | S. cerevisiae deletion strains, locus YKR001C, strain vps1, stronger effect = lower value 0.983 | S. cerevisiae deletion strains, locus YKR026C, strain gcn3, stronger effect = lower value 1.01 | S. cerevisiae deletion strains, locus YKR091W, strain srl3, stronger effect = lower value 1 | S. cerevisiae deletion strains, locus YLL001W, strain dnm1, stronger effect = lower value 1 | S. cerevisiae deletion strains, locus YLL026W, stronger effect = lower value 0.992 | S. cerevisiae deletion strains, locus YLL041C, strain sdh2, stronger effect = lower value 0.991 | S. cerevisiae deletion strains, locus YLR027C, strain aat2, stronger effect = lower value 1.01 | S. cerevisiae deletion strains, locus YLR039C, strain RIC1, stronger effect = lower value 1.01 | S. cerevisiae deletion strains, locus YLR058C, strain SHM2, stronger effect = lower value 0.988 | S. cerevisiae deletion strains, locus YLR102C, strain apc9, stronger effect = lower value 0.984 | S. cerevisiae deletion strains, locus YLR113W, strain HOG1, stronger effect = lower value 1.04 | S. cerevisiae deletion strains, locus YLR221C, strain rsa3, stronger effect = lower value 1 | S. cerevisiae deletion strains, locus YLR258W, strain gsy2, stronger effect = lower value 0.995 | S. cerevisiae deletion strains, locus YLR262C, strain YPT6 (second series), stronger effect = lower value 1.02 | S. cerevisiae deletion strains, locus YLR262C, strain YPT6, stronger effect = lower value 1.02 | S. cerevisiae deletion strains, locus YLR268W, strain sec22, stronger effect = lower value 0.965 | S. cerevisiae deletion strains, locus YLR320W, strain mms22, stronger effect = lower value 0.976 | S. cerevisiae deletion strains, locus YLR330W, strain CHS5, stronger effect = lower value 0.995 | S. cerevisiae deletion strains, locus YLR342W, strain FKS1 (second series), stronger effect = lower value 0.975 | S. cerevisiae deletion strains, locus YLR342W, strain FKS1, stronger effect = lower value 0.976 | S. cerevisiae deletion strains, locus YLR357W, strain rsc2, stronger effect = lower value 0.977 | S. cerevisiae deletion strains, locus YLR370C, strain arc18, stronger effect = lower value 1.01 | S. cerevisiae deletion strains, locus YLR371W, strain rom2, stronger effect = lower value 0.984 | S. cerevisiae deletion strains, locus YLR384C, strain iki3, stronger effect = lower value 1.02 | S. cerevisiae deletion strains, locus YLR418C, strain cdc73, stronger effect = lower value 0.959 | S. cerevisiae deletion strains, locus YML016C, strain PPZ1, stronger effect = lower value 0.991 | S. cerevisiae deletion strains, locus YML032C, strain rad52, stronger effect = lower value 0.99 | S. cerevisiae deletion strains, locus YML120C, strain ndi1, stronger effect = lower value 0.994 | S. cerevisiae deletion strains, locus YML124C, strain tub3, stronger effect = lower value 0.974 | S. cerevisiae deletion strains, locus YMR058W, strain fet3, stronger effect = lower value 1.06 | S. cerevisiae deletion strains, locus YMR078C, strain ctf18, stronger effect = lower value 0.978 | S. cerevisiae deletion strains, locus YMR125W, strain sto1, stronger effect = lower value 1.01 | S. cerevisiae deletion strains, locus YMR129W, stronger effect = lower value 1.02 | S. cerevisiae deletion strains, locus YMR205C, strain PFK2, stronger effect = lower value 0.989 | S. cerevisiae deletion strains, locus YMR223W, strain ubp8, stronger effect = lower value 0.972 | S. cerevisiae deletion strains, locus YMR231W, strain pep5, stronger effect = lower value 1.01 | S. cerevisiae deletion strains, locus YMR263W, strain SAP30, stronger effect = lower value 0.997 | S. cerevisiae deletion strains, locus YMR307W, strain GAS1, stronger effect = lower value 0.957 | S. cerevisiae deletion strains, locus YNL067W, strain RPL9B, stronger effect = lower value 1.02 | S. cerevisiae deletion strains, locus YNL071W, strain lat1, stronger effect = lower value 1.02 | S. cerevisiae deletion strains, locus YNL128W, strain TEP1, stronger effect = lower value 0.981 | S. cerevisiae deletion strains, locus YNL153C, strain GIM3, stronger effect = lower value 1.05 and 1.02 | S. cerevisiae deletion strains, locus YNL175C, strain NOP13, stronger effect = lower value 1 | S. cerevisiae deletion strains, locus YNL183C, strain NPR1, stronger effect = lower value 0.967 | S. cerevisiae deletion strains, locus YNL197C, strain WHI3, stronger effect = lower value 1.04 | S. cerevisiae deletion strains, locus YNL209W, strain ssb2, stronger effect = lower value 1.01 | S. cerevisiae deletion strains, locus YNL224C, strain SQS1, stronger effect = lower value 0.999 | S. cerevisiae deletion strains, locus YNL233W, strain BNI4, stronger effect = lower value 1.01 | S. cerevisiae deletion strains, locus YNL248C, strain rpa49, stronger effect = lower value 0.987 | S. cerevisiae deletion strains, locus YNL250W, strain rad50, stronger effect = lower value 0.946 | S. cerevisiae deletion strains, locus YNL271C, strain bni1, stronger effect = lower value 0.967 | S. cerevisiae deletion strains, locus YNL298W, strain CLA4, stronger effect = lower value 0.969 | S. cerevisiae deletion strains, locus YNL307C, strain MCK1, stronger effect = lower value 0.975 | S. cerevisiae deletion strains, locus YNL322C, strain KRE1 (second series), stronger effect = lower value 0.982 | S. cerevisiae deletion strains, locus YNR049C, strain mso1, stronger effect = lower value 1 | S. cerevisiae deletion strains, locus YNR052C, strain pop2, stronger effect = lower value 0.977 | S. cerevisiae deletion strains, locus YOL006C, strain TOP1, stronger effect = lower value 1 | S. cerevisiae deletion strains, locus YOL012C, strain htz1 0.812 | S. cerevisiae deletion strains, locus YOL147C, strain pex11, stronger effect = lower value 0.977 | S. cerevisiae deletion strains, locus YOR001W, strain rrp6, stronger effect = lower value 1.01 | S. cerevisiae deletion strains, locus YOR061W, strain CKA2, stronger effect = lower value 0.99 | S. cerevisiae deletion strains, locus YOR069W, strain VPS5, stronger effect = lower value 0.986 | S. cerevisiae deletion strains, locus YOR070C, strain gyp1, stronger effect = lower value 0.998 | S. cerevisiae deletion strains, locus YOR080W, strain dia2, stronger effect = lower value 1.01 | S. cerevisiae deletion strains, locus YOR083W, strain WHI5 (second series), stronger effect = lower value 1.03 | S. cerevisiae deletion strains, locus YOR083W, strain WHI5, stronger effect = lower value 0.951 | S. cerevisiae deletion strains, locus YOR106W, strain vam3, stronger effect = lower value 1.03 | S. cerevisiae deletion strains, locus YOR136W, strain idh2, stronger effect = lower value 0.992 | S. cerevisiae deletion strains, locus YOR144C, strain elg1, stronger effect = lower value 0.982 | S. cerevisiae deletion strains, locus YOR184W, strain ser1, stronger effect = lower value 0.973 | S. cerevisiae deletion strains, locus YOR231W, strain MKK1, stronger effect = lower value 1.07 | S. cerevisiae deletion strains, locus YOR265W, strain rbl2, stronger effect = lower value 1 | S. cerevisiae deletion strains, locus YOR270C, strain vph1, stronger effect = lower value 1.05 | S. cerevisiae deletion strains, locus YOR290C, strain snf2, stronger effect = lower value 1 | S. cerevisiae deletion strains, locus YOR316C, strain cot1, stronger effect = lower value 0.986 | S. cerevisiae deletion strains, locus YPL051W, strain arl3, stronger effect = lower value 0.997 | S. cerevisiae deletion strains, locus YPL055C, strain LGE1, stronger effect = lower value 1.01 | S. cerevisiae deletion strains, locus YPL078C, strain atp4, stronger effect = lower value 1 | S. cerevisiae deletion strains, locus YPL106C, strain sse1, stronger effect = lower value 0.962 | S. cerevisiae deletion strains, locus YPL240C, strain hsp82, stronger effect = lower value 1 | S. cerevisiae deletion strains, locus YPL241C, strain CIN2, stronger effect = lower value 0.985 | S. cerevisiae deletion strains, locus YPL256C, strain CLN2, stronger effect = lower value 1.06 | S. cerevisiae deletion strains, locus YPR119W, strain clb2, stronger effect = lower value 0.983 | S. cerevisiae deletion strains, locus YPR141C, strain kar3, stronger effect = lower value 0.967 | S. cerevisiae deletion strains, locus YPR163C, strain tif3, stronger effect = lower value 0.983 | S. cerevisiae deletion strains, locus YPR167C, strain met16, stronger effect = lower value 0.986 | S. cerevisiae deletion strains, strain wtn01, stronger effect = lower value 0.958 | S. cerevisiae strains, strain wild type, stronger effect = lower value 0.999

— PubChem BioAssay AID1159580 (chemical genetic matrix, 2015)
